High-throughput results (PubChem BioAssay)
VP16 counter = VP16 counterscreen qHTS for inhibitors of ROR gamma transcriptional activity. Drosophila S2 Gal4-VP16 UAS-luciferase, luminescence, 20 h. Potency, µM (top dose mostly 53.6 µM), usual class: inhibitors. 3.5% of 310,000 active;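 also: Gal4-VP16 expression switched on by copper sulfate through the metallothionein promoter; nearly all actives have a fitted effect of over 50% in size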
KinaseGlo FLuc = Counterscreen for Luciferase (Kinase-Glo TM) Inhibition; Kinase-Glo luciferase, ATP luminescence, 8 min; AID 1379, 2008; Luciferin 4-monooxygenase (Photuris pensylvanica), Q27757; 0.28% of 200,000 active; Potency, µM (series often up to 38.3 µM), actives largely listed as inhibitors; also: nearly all actives have a fitted effect of over 60% in size
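Substrate mix (final 50 mM imidazole pH 7.2, 50 mM KCl, 7 mM MgCl2, 10 uM ATP, 0.01% Tween 20, 0.05% BSA) plus pin-tool compound, then Kinase-Glo detection mix; 8 min ambient, luminescence read.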
RORgamma inh = qHTS for inhibitors of ROR gamma transcriptional activity; Nuclear receptor ROR-gamma (Mus musculus), P51450; Drosophila S2 Gal4-RORgamma UAS-luciferase reporter, 20 h; Potency, µM (top dose mostly 53.6 µM), usual class: inhibitors; 5.4% of 310,000 active; AID 2551, 2010; also: nearly all actives have a fitted effect of over 60% in size
Target sequence (P51450 whole entry, looked up, the tested form may be a part): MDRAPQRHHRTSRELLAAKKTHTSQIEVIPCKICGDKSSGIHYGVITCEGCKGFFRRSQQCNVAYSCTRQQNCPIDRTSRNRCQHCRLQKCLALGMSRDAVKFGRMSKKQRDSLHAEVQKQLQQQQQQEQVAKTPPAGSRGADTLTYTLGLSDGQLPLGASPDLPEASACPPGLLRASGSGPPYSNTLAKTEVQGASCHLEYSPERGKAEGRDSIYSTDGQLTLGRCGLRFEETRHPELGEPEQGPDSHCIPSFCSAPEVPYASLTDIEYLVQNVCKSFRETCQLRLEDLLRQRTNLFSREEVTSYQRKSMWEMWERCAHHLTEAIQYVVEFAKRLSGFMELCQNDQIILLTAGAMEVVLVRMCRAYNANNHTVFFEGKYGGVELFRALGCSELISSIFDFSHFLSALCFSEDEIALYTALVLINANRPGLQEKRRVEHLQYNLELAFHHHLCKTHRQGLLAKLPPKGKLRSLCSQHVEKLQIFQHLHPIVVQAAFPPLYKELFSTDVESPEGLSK
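Using a luciferase readout, inhibitors were identified by reduced reporter activity in Drosophila cells coexpressing a copper-inducible Gal4–ROR gamma fusion and UAS-driven Photinus luciferase, incubated 20 hr after 700 uM copper sulfate.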
Hits are given with their value; – = inactive; ? = inconclusive; · = no result given; ! = not active in a repeat; [ ] = remark or other dose. Compounds with a hit are over-represented: about 6.4% of the library has one in this group of screens. Calls follow the shape of the dose curve; as a rule, active = well fitted curve in the direction sought with a large enough effect; inconclusive = small, poorly fitted or top-dose-only effect, or another doubt; inactive = no such curve, though single readings can be large; an effect the other way counts as inactive or inconclusive.

SMILES	VP16 counter	KinaseGlo FLuc	RORgamma inh
Cc1ccc(C(=O)NCCc2ccncc2)cc1	–	–	–
COc1cc(NC(=O)Cn2ncc(Cl)c(Cl)c2=O)c(C)cc1[N+](=O)[O-]	7.08µM	–	2µM
CCOc1ccc(NC(=O)CN2CCN(CC(=O)c3ccc(OC)c(OC)c3)CC2)cc1	–	–	2.5µM
CC(=O)N1CCN(C(=O)C(Cc2c[nH]c3ccccc23)NC(=O)c2ccccc2Cl)CC1 (stereo not given)	–	·	–
CCOc1ccccc1Nc1nc(N)nc(CSc2nccc(C)n2)n1	–	–	–
CCCCC(=O)Nc1nnnn1CCC	?	–	14µM
COc1ccc(NC(=O)CSc2nnc(-c3cccnc3)s2)cc1	–	·	–
CCn1c(=O)c(CCC(=O)NCC2CCCO2)c(C)c2c(C)nn(-c3ccccc3)c21 (stereo not given)	–	·	–
COc1ccc(CCNC(=S)NCCc2ccc(OC)c(OC)c2)cc1OC	–	·	–
CCOC(=O)N1CCN(S(=O)(=O)c2ccc(C(=O)Nc3nnc(CC)o3)cc2)CC1	?	–	?
COCCN1C(=S)N[C@@H](c2ccccc2)C(C(=O)OC)=C1C	–	·	–
CC(C)N(c1ccccc1)c1ccc(NC(=S)NCCN(C)C)cc1	–	–	–
CCOc1ccccc1N1CCN(CC(=O)NCCc2ccc(S(N)(=O)=O)cc2)CC1	–	–	–
Cc1ccc2[nH]c3c(N4CCOCC4)ncnc3c2c1	?	–	–
CCNc1ncc2nc(-c3ccccc3)c(=O)n(C[C@H]3CCCO3)c2n1	–	·	–
O=C(O)CC(NC(=O)Cc1ccccc1)c1ccccc1 (stereo not given)	–	·	–
Cc1cc(C)c2nc(-c3ccccn3)cc(C(=O)N3CCCC3)c2c1	–	·	–
CCOC(=O)C(CCc1ccccc1)NC(C)C(=O)N1CCCC1C(=O)O (stereo not given)	–	–	–
N#CC1=C(N)N(c2ncn[nH]2)C2=C(C(=O)CCC2)C1c1ccc(F)cc1 (stereo not given)	–	–	–
O=C(O)CCc1nn2c3ccccc3nc2n(-c2ccccc2)c1=O	–	–	11µM
COCCCNC(=S)Nc1ccc(C)cc1	–	·	?
Cc1nn(-c2ccc(C(=O)O)cc2)c(N)c1-c1ccccc1	?	–	10µM
O=C(O)CCCCCN1C(=O)C(O)=C(C(=O)/C=C/c2ccccc2)C1c1ccccc1[N+](=O)[O-] (stereo not given)	–	–	–
O=C(Cc1cccs1)N1CCN(c2nc(-c3ccc(Cl)cc3)cs2)CC1	?	·	12.6µM
Cc1ccc(C)c(NC(=S)NCc2ccc3[nH]c4c(c3c2)CCCC4)c1	6.3µM	–	2µM
SMILES	VP16 counter	KinaseGlo FLuc	RORgamma inh
NCCCCC(NC(CCc1ccccc1)C(=O)O)C(=O)N1CCCC1C(=O)O (stereo not given)	–	–	–
O=C(Cc1ccccc1[N+](=O)[O-])NCCCc1ccccc1	–	·	0.224µM
Cc1ccc2nc(-c3ccc(NC(=O)COC(=O)c4ccc(Br)o4)cc3)sc2c1	4µM	–	0.28µM
COCc1nnc(NC(=O)c2sc3ccccc3c2Cl)s1	?	–	–
COc1cccc(S(=O)(=O)Nc2ccc(C(=O)Nc3ccncc3)cc2)c1	–	–	–
COc1cc(NC(=O)C(=O)NNC(=O)C2CCCCC2)c(OC)cc1Cl	?	–	?
CCn1c(CC(=O)Nc2ccccc2F)nnc1SCC(=O)NC1CCCC1	–	·	–
COc1cc(CC(NC(C)=O)C(=O)NC2CCN(C(=O)Nc3ccc(C)cc3)CC2)cc(OC)c1 (stereo not given)	–	·	–
O=C(C1CC(=O)N(C2CCCCC2)C1)N1CCc2ccccc21 (stereo not given)	–	–	–
Cc1cc(=O)[nH]c(SCC(=O)Nc2ccccc2C)n1	–	–	–
CCCc1nc2ccccc2c(=O)n1CC(=O)c1ccc(F)cc1	–	·	–
COC(=O)c1c(C)[nH]c(C(=O)/C=C/c2cccc(Cl)c2)c1C	?	–	8.91µM
Cc1cc(C)n(-c2nc(SCCN(C)C)c3c4c(sc3n2)COC(C)(C)C4)n1	7.08µM	–	5.01µM
NC(CO)(CO)CO	–	–	–
CC(OC(=O)C1CC(=O)N(Cc2ccccc2)C1)C(=O)Nc1cccc(C#N)c1 (stereo not given)	–	·	–
COc1ccc(CNC(=O)c2ccc(Cn3cc(Br)cn3)o2)cc1	–	·	–
COc1ccc(NC(=S)Nc2ccccc2C(F)(F)F)cc1	?	–	11.2µM
CC(=O)Nc1ccc(-n2nnnc2SCC(=O)NCc2cccs2)cc1	–	–	–
COc1ccc(CCN(Cc2ccccn2)C(=S)Nc2ccccc2F)cc1OC	–[10 µM]	–	12.6µM
COc1cccc(/C=N\n2c(C)nnc2C)c1OC	–	–	–
CN1CCN(c2ccc(S(=O)(=O)N3CCCCC3)cc2NC(=O)c2ccc(F)cc2F)CC1	–	–	–
Cc1[nH]c2ccccc2c1CN1CCc2ccccc2C1	?	–	11µM
N=c1c2c(-c3ccccc3)c(-c3ccccc3)n(Cc3ccco3)c2ncn1Cc1ccco1	28µM	–	?
O=C(CCCN1C(=O)S/C(=C\c2ccccc2)C1=O)NNC(=O)c1ccccc1O	2.5µM	–	0.45µM
CO[C@H]1C[C@@H]2CC[C@@H](C)[C@@](O)(O2)C(=O)C(=O)N2CCCC[C@H]2C(=O)O[C@H]([C@H](C)C[C@@H]2CC[C@@H](OC(=O)C(C)(CO)CO)[C@H](OC)C2)CC(=O)[C@H](C)/C=C(\C)[C@@H](O)[C@@H](OC)C(=O)[C@H](C)C[C@H](C)/C=C/C=C/C=C/1C	–	·	–
SMILES	VP16 counter	KinaseGlo FLuc	RORgamma inh
Clc1ccc(Cn2c(CN3CCCC3)nc3ccccc32)cc1	7.08µM	–	2µM!
CN(C(=S)Nc1ccc(F)cc1)C(c1ccccc1)c1ccccc1	?	·	11µM
Cc1cccc(NC(=O)c2nc[nH]c2C(=O)N[C@@H](Cc2ccccc2)C(=O)OCc2ccccc2)c1	10µM	·	2.2µM
CCOC(=O)N1CCN(S(=O)(=O)c2ccc(C(=O)Nc3nnc(C4CC4)o3)cc2)CC1	3.2µM	–	1.8µM
CNC(=S)Nc1sc2c(c1C(=O)OC)CCC2	?	–	1.3µM
Cc1occc1C(=O)N/N=C/c1ccc(OCc2ccccc2)cc1	–	·	?
CN(Cc1ccco1)c1cc(-c2ccc3c(c2)OCO3)ncn1	–	·	–
CCCC(=O)N/C(N)=N/c1nc2ccccc2o1	–	·	10µM
CC(=O)c1nc(-c2ccccc2)sc1C	–	–	–
O=C(COc1ccccc1[N+](=O)[O-])Nc1ccc(NC(=O)c2cc3ccccc3o2)cc1	?	–	?
COc1ccc(N2C(=O)CSC2c2ccc([N+](=O)[O-])cc2)cc1 (stereo not given)	–	·	–
C/C(=N/NC(=O)c1ccc2c(c1)OCO2)c1ccc(NC(=O)C(F)(F)F)cc1	–	–	–
O=c1c(-c2cc(F)cc(F)c2)nc2cnc(Nc3ccccc3)nc2n1C[C@H]1CCCO1	–	·	–
Cc1cc(C(C)(C)C)c(OCCCN2CCOCC2)c(C(C)(C)C)c1	·	–[7.66 µM]	·
O=C(NCc1ccco1)/C(=C/c1ccc(F)cc1)NC(=O)c1ccccc1	–	·	–
COc1ccc(CNC(NC(=O)c2ccccc2)(C(F)(F)F)C(F)(F)F)cc1	10µM	–	?
O=C(NC1=C(Nc2ccc(Cl)cc2)C(=O)c2ccccc2C1=O)c1ccccc1	?	–	14µM
